# According to PubChem BioAssay (EPA / NIEHS):
# Values joined by “and” are separate entries in the source; they are usually repeats but may differ in a detail not shown here. Equal values may be shown once. Inconclusive results are not listed. More than one record can exist for a structure, and the calls need not agree. Active and inactive are the calls of the source. Rule for the calls, unless noted: active = hit-call score of the fitted dose curve at least 0.9, where 1 is the maximum; inconclusive = response in the unintended direction; inactive = score below 0.9.
# How the values were obtained:
# [1] = biological target: Cellular tumor antigen p53 (Homo sapiens) (UniProt P04637); assay: TOX21_p53_BLA_p5_ratio: Tox21 HCT-116 p53 Agonism Beta-lactamase Assay, Ratio, Phase 5 (AID 2283599)
# In short: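 Beta-lactamase reporter ratio (blue 460 nm over green 530 nm, 405 nm excitation) after 2 h CCF4-AM loading, in HCT-116 cells exposed 16 h at 37 C to compounds pinned at 217-fold dilution. Increases relative to DMSO baseline scored.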
# [2] = TOX21_p53_BLA_p5_viability: Viability Assessment in the Tox21 HCT-116 p53 Agonism Beta-lactamase Assay, Phase 5 (AID 2283600)
# In short: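 Workflow: seed 4000 cells per well, wait 5 h, add compounds (DMSO, 217-fold dilution), incubate 16 h, load CCF4-AM 2 h, add CellTiter-Glo, read luminescence after 30 min.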
# [3] = biological target: Cellular tumor antigen p53 (Homo sapiens) (UniProt P04637); assay: TOX21_p53_BLA_p4_ratio: Tox21 HCT-116 p53 Agonism Beta-lactamase Assay, Ratio, Phase 4 (AID 2283601)
# In short: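 Signal is the blue/green (460nm/530nm) ratio of cleaved versus uncleaved CCF4-AM substrate, read after 2 h substrate loading. Cells were HCT116 carrying the p53-responsive beta-lactamase reporter, dosed 16 h at 37C, 5% CO2; CellTiter-Glo measured in parallel.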
# [4] = Tanguay_ZF_120hpf_MORT_legacy: (Legacy) Oregon State University Tanguay Lab 120 Hour Post-fertilization zebrafish Assay for Mortality (AID 2283633)
# In short: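 5D WT zebrafish, chorion removed 4 hpf; 1 embryo/well from 6 hpf; static exposure to 120 hpf, 28C, dark, sealed. Final DMSO 0.64%. Readout: binary mortality, brightfield, 24 + 120 hpf; DMSO as negative control.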
# [5] = Tanguay_ZF_120hpf_YSE_legacy: (Legacy) Oregon State University Tanguay Lab 120 Hour Post-fertilization zebrafish Assay for Yolk Sac Edema (AID 2283634);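 for AC50: actives raise the incidence of yolk sac edema above the DMSO baseline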
# In short: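 Dechorionate (pronase, 4 hpf) → place one 6 hpf embryo per well → static compound exposure, sealed and foil-covered, 28C, to 120 hpf → record yolk sac edema as present or absent. Final DMSO 0.64%.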
# [6] = Tanguay_ZF_120hpf_EYE_legacy: (Legacy) Oregon State University Tanguay Lab 120 Hour Post-fertilization zebrafish Assay for Eye Malformation (AID 2283636)
# In short: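 Binary brightfield scoring of eye defects at 120 hpf after static exposure from 6 hpf of single pronase-dechorionated wild-type embryos (28C, 0.64% DMSO). Non-mortality endpoints omitted where embryos died; fit vs DMSO.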
# [7] = Tanguay_ZF_120hpf_SNOU_legacy: (Legacy) Oregon State University Tanguay Lab 120 Hour Post-fertilization zebrafish Assay for Snout Malformation (AID 2283637)
# In short: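 Binary snout-malformation call at 120 hpf in wild-type 5D embryos, chorion removed by pronase, under static exposure from 6 hpf at 28C (0.64% DMSO). Embryos dying by 24 or 120 hpf excluded.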
# [8] = Tanguay_ZF_120hpf_PE_legacy: (Legacy) Oregon State University Tanguay Lab 120 Hour Post-fertilization zebrafish Assay for Pericardial Edema (AID 2283640);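 for AC50: potency for increased incidence of pericardial edema versus DMSO baseline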
# In short: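 Embryos from wild-type 5D adults were staged, then dosed in 0.64% DMSO. They were kept sealed in the dark at 28C until 120 hpf. Pericardial edema was then recorded as present or absent.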
# [9] = Tanguay_ZF_120hpf_BRAI_legacy: (Legacy) Oregon State University Tanguay Lab 120 Hour Post-fertilization zebrafish Assay for Brain Malformation (AID 2283641)
# In short: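 Wild-type 5D larvae, static waterborne exposure to 120 hpf, 28C, 0.64% v/v DMSO. Brightfield scoring of brain defects, binary; dead embryos excluded. Positive ctrl 5uM trimethyltin chloride.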
# [10] = Tanguay_ZF_120hpf_PFIN_legacy: (Legacy) Oregon State University Tanguay Lab 120 Hour Post-fertilization zebrafish Assay for Pectoral Fin Malformation (AID 2283648);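 note: each larva judged yes or no for fin defect by brightfield with dead larvae skipped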
# In short: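 Pectoral fin malformation was recorded as a binary endpoint at 120 hpf in wild-type Tropical 5D larvae, which had been dechorionated and exposed statically from 6 hpf at 28C in 0.64% DMSO. Dead embryos were excluded.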
# [11] = Tanguay_ZF_120hpf_CFIN_legacy: (Legacy) Oregon State University Tanguay Lab 120 Hour Post-fertilization zebrafish Assay for Caudal Fin Malformation (AID 2283649)
# In short: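 Binary presence or absence of caudal fin malformation at 120 hpf, read by brightfield microscopy, with DMSO as baseline. Larvae came from 5D wild-type embryos exposed statically from 6 hpf at 28C after pronase dechorionation.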
# [12] = Tanguay_ZF_120hpf_PIG_legacy: (Legacy) Oregon State University Tanguay Lab 120 Hour Post-fertilization zebrafish Assay for Pigmentation Malformation (AID 2283650)
# In short: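 Pigment malformation recorded as a binary call at 120 hpf in zebrafish (Tropical 5D) exposed singly from 6 hpf after pronase dechorionation. Static, sealed, 28C exposure, 0.64% DMSO; mortality excludes scoring; positive-direction fit against DMSO.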
# [13] = Tanguay_ZF_120hpf_CIRC_legacy: (Legacy) Oregon State University Tanguay Lab 120 Hour Post-fertilization zebrafish Assay for Circulatory Malformation (AID 2283651)
# In short: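 Binary circulatory malformation call at 120 hpf by brightfield imaging of zebrafish larvae; chorion removed at 4 hpf, static exposure from 6 hpf in sealed dark plates at 28C, final DMSO 0.64%; non-mortality endpoints skipped if embryo died.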
# [14] = read-out: kallikrein-3 (KLK3), KLK3 (gene 354); assay: LTEA_HepaRG_KLK3: Life Technologies and Expression Analysis (LTEA) Assay for kallikrein-3 (KLK3) using HepaRG (AID 2283652; active = hit-call score of the fitted dose curve at least 0.9, where 1 is the maximum; inactive = score below 0.9); details: mRNA level, 48 h; actives raise or lower the signal
# In short: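 KLK3 transcript levels were measured by TaqMan qRT-PCR with normalisation to three housekeeping genes. HepaRG cultures received chemicals for 48 h at up to 100 uM (half-log, 8 points, 0.5% DMSO vehicle), fitted in both directions against DMSO.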
# [15] = read-out: solute carrier (SLC22A6), SLC22A6 (gene 9356); assay: LTEA_HepaRG_SLC22A6: Life Technologies and Expression Analysis (LTEA) Assay for solute carrier (SLC22A6) using HepaRG (AID 2283653; active = hit-call score of the fitted dose curve at least 0.9, where 1 is the maximum; inactive = score below 0.9); details: mRNA level, 48 h; actives raise or lower the signal
# In short: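 Read-out is SLC22A6 transcript level by qRT-PCR, normalised to three housekeeping genes and fitted for gain or loss relative to 0.5% DMSO vehicle. Human HepaRG cells received chemicals at up to 100 uM for 48 h.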
# [16] = Tanguay_ZF_120hpf_SWIM_legacy: (Legacy) Oregon State University Tanguay Lab 120 Hour Post-fertilization zebrafish Assay for Swim Bladder Malformation (AID 2283654);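 note: swim bladder malformation in each larva scored yes or no under brightfield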
# In short: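 Scoring is binary for swim bladder defects at 120 hpf, by brightfield inspection of zebrafish larvae. Embryos were exposed singly from 6 hpf after pronase dechorionation, at 28C with 0.64% DMSO; mortality excluded scoring.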
# [17] = Tanguay_ZF_120hpf_TRUN_legacy: (Legacy) Oregon State University Tanguay Lab 120 Hour Post-fertilization zebrafish Assay for Truncated Body (AID 2283655)
# In short: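 Truncated body is recorded as a binary endpoint at 120 hpf by brightfield imaging of wild-type 5D larvae. Exposure runs statically from 6 hpf at 28C with 0.64% DMSO; embryos dying earlier are not scored.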
# [18] = Tanguay_ZF_120hpf_NC_legacy: (Legacy) Oregon State University Tanguay Lab 120 Hour Post-fertilization zebrafish Assay for Notochord and Tail Malformation (AID 2283656)
# In short: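 Binary scoring of notochord distortion by brightfield microscopy; embryos dying were not scored. Wild-type Tropical 5D embryos, chorion removed, exposed singly and statically from 6 to 120 hpf, 28C, sealed, 0.64% DMSO.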
# [19] = read-out: solute carrier (SLC10A1), SLC10A1 (gene 6554); assay: LTEA_HepaRG_SLC10A1: Life Technologies and Expression Analysis (LTEA) Assay for solute carrier (SLC10A1) using HepaRG (AID 2283657; active = hit-call score of the fitted dose curve at least 0.9, where 1 is the maximum; inactive = score below 0.9); details: mRNA level, 48 h; actives raise or lower the signal
# In short: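 SLC10A1 transcript measured by TaqMan qRT-PCR, housekeeping-normalised, after 48 h chemical treatment of human HepaRG cells. Eight concentrations (half-log, max 100 uM, 0.5% DMSO vehicle) in duplicate; fitted bidirectionally against DMSO baseline.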
# [20] = Tanguay_ZF_120hpf_OTIC_legacy: (Legacy) Oregon State University Tanguay Lab 120 Hour Post-fertilization zebrafish Assay for Otic Vesicle Malformation (AID 2283639)
# In short: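 Binary scoring of otic vesicle defects at 120 hpf in zebrafish (Tropical 5D) held under static exposure at 28C, sealed and shaded, with final DMSO 0.64%. Embryos dying by 24 or 120 hpf excluded; fitted positively against DMSO.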
# Sequence of Cellular tumor antigen p53 (Homo sapiens) (P04637 whole entry, looked up): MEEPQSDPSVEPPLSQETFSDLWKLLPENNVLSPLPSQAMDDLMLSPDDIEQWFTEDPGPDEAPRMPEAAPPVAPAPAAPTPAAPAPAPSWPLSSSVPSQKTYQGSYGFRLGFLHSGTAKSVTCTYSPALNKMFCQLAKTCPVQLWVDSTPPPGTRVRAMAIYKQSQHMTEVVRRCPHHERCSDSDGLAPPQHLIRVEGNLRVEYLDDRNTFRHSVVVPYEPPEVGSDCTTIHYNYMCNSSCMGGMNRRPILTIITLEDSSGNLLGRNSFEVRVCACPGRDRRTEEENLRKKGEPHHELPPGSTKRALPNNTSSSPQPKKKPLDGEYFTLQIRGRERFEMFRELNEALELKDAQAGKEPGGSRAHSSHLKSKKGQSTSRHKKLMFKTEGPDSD
compound,measurement,setting,value
CC(C)(C)OOC(C)(C)C,outcome,[1],inactive
same,outcome,[2],inactive
same,outcome,[3],inactive
same,outcome,[4],inactive
same,outcome,[5],inactive
same,outcome,[6],inactive
same,outcome,[7],inactive
same,outcome,[8],inactive
same,outcome,[9],inactive
same,outcome,[10],inactive
same,outcome,[11],inactive
same,outcome,[12],inactive
same,outcome,[13],inactive
same,outcome,[14],inactive
same,outcome,[15],inactive
same,outcome,[16],inactive
same,outcome,[17],inactive
same,outcome,[18],inactive
same,outcome,[19],inactive
CCOP(=S)(NC(C)C)Oc1ccccc1C(=O)OC(C)C (configuration not stated),outcome,[1],inactive
same,outcome,[2],inactive
same,outcome,[3],inactive
CCCCN(CC)C(=O)SCCC,outcome,[1],inactive
same,outcome,[2],inactive
same,outcome,[3],inactive
C=C(C)C(=O)OCC1CO1 (configuration not stated),outcome,[1],inactive
same,outcome,[2],inactive
same,outcome,[3],inactive
OCC1CO1 (configuration not stated),outcome,[1],inactive
same,outcome,[2],inactive
same,outcome,[3],inactive
same,outcome,[4],inactive
same,outcome,[5],inactive
same,outcome,[6],inactive
same,outcome,[7],inactive
same,outcome,[20],inactive
same,outcome,[8],inactive
same,outcome,[9],inactive
same,outcome,[10],inactive
same,outcome,[11],inactive
same,outcome,[12],inactive
same,outcome,[13],inactive
same,outcome,[17],inactive
c1ccc2c(c1)Nc1ccccc1S2,outcome,[1],inactive
same,outcome,[2],inactive
same,outcome,[3],inactive
same,outcome,[4],inactive
same,outcome,[5],inactive
same,outcome,[6],inactive
same,outcome,[7],inactive
same,outcome,[20],inactive
same,outcome,[8],inactive
same,outcome,[9],inactive
same,outcome,[11],inactive
same,outcome,[12],inactive
same,outcome,[13],inactive
same,outcome,[16],inactive
same,outcome,[18],inactive
C=CC(=O)OCC(CC)(COC(=O)C=C)COC(=O)C=C,outcome,[1],inactive
same,AC50,[2],85.1 µM (active) and 89.1 µM (active)
same,AC50,[3],69.1 µM (active)
same,outcome,[3],inactive
CCCCOCC1CO1 (configuration not stated),outcome,[1],inactive
same,outcome,[2],inactive
same,outcome,[3],inactive
CCC(C)(C)c1ccc(O)cc1,outcome,[1],inactive
same,outcome,[2],inactive
same,outcome,[3],inactive
same,outcome,[4],inactive
same,AC50,[5],51.1 µM (active)
same,AC50,[6],22.3 µM (active)
same,AC50,[7],52.7 µM (active)
same,AC50,[20],48.4 µM (active)
same,AC50,[8],44.5 µM (active)
same,AC50,[9],48.1 µM (active)
same,AC50,[10],22.2 µM (active)
same,AC50,[11],48.8 µM (active)
same,AC50,[12],47.4 µM (active)
same,outcome,[13],inactive
same,AC50,[16],47.2 µM (active)
same,AC50,[17],31.6 µM (active)
same,AC50,[18],47.9 µM (active)
CC(=O)CCc1ccc2c(c1)OCO2,outcome,[1],inactive
same,outcome,[2],inactive
O=NN1CCCC1,outcome,[1],inactive
same,outcome,[2],inactive
same,outcome,[3],inactive
